Screening data deposited in PubChem by National Center for Advancing Translational Sciences (NCATS).
RORg inh: inhibitors of mouse ROR gamma transcriptional activity; P51450; Drosophila S2 Gal4-RORgamma UAS-luciferase reporter, 20 h; Potency, µM (highest dose often 53.6 µM), without a hit: top-dose activity change, negative = inhibition, hits mostly inhibitors; actives 5.4% (n = 310,000); further: potency means the concentration at half of the fitted maximal effect; nearly all actives have a fitted effect of over 60% in size
Target sequence (P51450 whole entry, looked up, the tested form may be a part): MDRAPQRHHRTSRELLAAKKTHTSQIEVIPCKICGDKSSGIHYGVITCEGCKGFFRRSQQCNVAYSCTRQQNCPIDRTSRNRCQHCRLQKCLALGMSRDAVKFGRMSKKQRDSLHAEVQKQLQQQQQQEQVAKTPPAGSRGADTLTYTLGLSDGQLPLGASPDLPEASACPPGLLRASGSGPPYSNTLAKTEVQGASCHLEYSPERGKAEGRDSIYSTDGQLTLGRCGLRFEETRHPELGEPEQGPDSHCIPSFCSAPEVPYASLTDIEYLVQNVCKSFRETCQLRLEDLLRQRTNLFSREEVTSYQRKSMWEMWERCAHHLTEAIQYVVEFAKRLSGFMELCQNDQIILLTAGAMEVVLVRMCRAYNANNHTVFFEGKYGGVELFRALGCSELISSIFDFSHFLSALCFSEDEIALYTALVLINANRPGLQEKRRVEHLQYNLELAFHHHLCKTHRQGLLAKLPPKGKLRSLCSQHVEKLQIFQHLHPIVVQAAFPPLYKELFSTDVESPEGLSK
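Luciferase reporter read in Schneider cells carrying Gal4-RORγ (mouse) and UAS-Photinus luciferase; cells given compound 1 h before 700 uM copper sulfate induction, then incubated 20 h at ambient temperature.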
TDP1 cell CPT: growth inhibition of DT40 Tdp1-/-;hTDP1 cells with camptothecin (screen for TDP1 inhibitors); chicken DT40 Tdp1-/-;hTDP1 cells + 20 nM CPT, ATP luminescence, 48 h; Potency, µM (titrated, usually from 46.2 µM), for the others: at the top dose activity change, negative = growth inhibition, most hits filed as inhibitors; actives 12% (n = 420,000); further: potency means the concentration at half of the fitted maximal effect; nearly all actives have a fitted effect of over 55% in size
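Chicken DT40 Tdp1-/- cells stably complemented with human TDP1 were seeded at 400 cells/well in medium containing 20 nM camptothecin, exposed to pin-transferred compounds, and grown at 37 °C for at least 48 hr. Viability was read as ATP luminescence.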
TDP1 cell noCPT: qHTS for Inhibitors of human tyrosyl-DNA phosphodiesterase 1 (TDP1): qHTS in cells in absence of CPT; Potency, µM (highest dose often 46.2 µM), for the others: at the highest dose activity change, negative = growth inhibition, usual class: inhibitors; actives 15% (n = 420,000); DT40 Tdp1-/- hTDP1 cells, no CPT, ATP luminescence, 48 h; further: potency means the concentration at half of the fitted maximal effect; nearly all actives have a fitted effect of over 55% in size
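DT40 Tdp1-/-;hTDP1 cells, no CPT (DMSO vehicle only), 400 cells/well; compounds pin-transferred; ≥48 hr, 37 °C; CellTiter-Glo 30 min RT dark, luminescence read.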
IL-1B inflam inh: blocks inflammasome-driven IL-1 beta release. activity change, % at 57.5 µM. actives 4.7% (n = 360,000). AID 743279. THP-1 LPS/ATP IL-1B secretion, AlphaLISA, 16 h; stronger effect = lower value; in the data active means activity change below about -50%; inconclusive means mostly about -30% to -49%
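THP-1 cells pretreated 1 hr with compounds (up to 57.5 uM final), then stimulated with LPS (250 ng/mL final) plus ATP (1.25 mM final); secreted IL-1B measured by AlphaLISA after 16 hr, decreased signal indicating inhibition.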
ELG1 repair inh: blocks ELG1-dependent DNA repair in HEK293T cells. HEK293T ELG1-luciferase reporter, luminescence, 16 h; DNA damage induced by 5-fluorouridine. Potency, µM (highest dose often 46.1 µM), without a hit: top-dose activity change, negative = inhibition, most hits filed as inhibitors. actives 2.3% (n = 330,000). AID 504467; further: potency means the concentration at half of the fitted maximal effect; nearly all actives have a fitted effect of over 55% in size
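Luminescence from the luciferase reporter, measured 30 min after ONE-Glo reagent at room temperature, was the read-out. Beforehand, 2,000 cells per well were exposed for 16 hr at 37 °C to 5-fluorouridine together with compound or vehicle.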
VP16 counter: Gal4-VP16 reporter inhibition counter-screen; Potency, µM (titrated, usually from 53.6 µM), without a hit: at the highest dose activity, negative = inhibition, usual class: inhibitors; actives 3.5% (n = 310,000); Drosophila S2 Gal4-VP16 UAS-luciferase, luminescence, 20 h;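 further: Gal4-VP16 expression switched on by copper sulfate through the metallothionein promoter; potency means the concentration at half of the fitted maximal effect; nearly all actives have a fitted effect of over 50% in size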
* hit, by the source's call; ? = inconclusive; nt = no result given. Only some compounds are listed: those with a hit (about 21% of all), similar ones and a draw of the others. Unless noted, the call rests on the fitted dose curve; in most records, active means well fitted curve in the direction sought with a large enough effect; inconclusive means small, poorly fitted or top-dose-only effect, or another doubt; inactive means no such curve, though single readings can be large; an effect the other way counts as inactive or inconclusive. On the % scale 0 is the no-effect control and ±100 the full control effect.

SMILES | RORg inh | TDP1 cell CPT | TDP1 cell noCPT | IL-1B inflam inh | ELG1 repair inh | VP16 counter
O=C(Nc1c(Cl)ccc2nsnc12)c1ccc([N+](=O)[O-])o1 | -39% | ? | ? | -98* | ? | ?
CCC(C(=O)OCC(=O)c1c(N)n(CC(C)C)c(=O)n(C)c1=O)c1ccccc1 (stereo not drawn) | nt | 21µM* | 23µM* | -12 | ? | nt
CC(=O)Nc1ccc(C2=NN(Cc3nnc(-c4ccccc4)o3)C(=O)SC2)cc1 | 35% | -22% | -20% | -9 | 16µM* | -7%
CC(=O)c1ccc(Nc2nc(-c3ccccc3)nc3ccccc23)cc1 | nt | ? | 21µM* | -60* | nt | nt
COC(=O)c1c(C)[nH]c(C(=O)OCc2csc(CC(=O)Nc3ccccc3C)n2)c1C | nt | -28% | ? | 33 | 8.2µM* | nt
COc1ccccc1-c1csc(C(C)(O)c2ccccc2)n1 (stereo not drawn) | nt | 15µM* | ? | 5 | nt | nt
Cc1ccc(OCC(=O)Nc2c(C)nn(-c3ccccc3)c2C)c(Br)c1 | nt | ? | 23µM* | ? | ? | nt
Cc1ccc(NC(=O)COC(=O)CC2CC3CCC2C3)cc1S(=O)(=O)N1CCOCC1 (stereo not drawn) | nt | 2% | -22% | 7 | 0% | nt
O=C(O)CC1SC(=O)N(CC(=O)c2ccccc2)C1=O (stereo not drawn) | -14% | 4% | 0% | 5 | 5% | 2%
Cc1cc(C)cc(NC(=O)CN2C(=O)CSc3ccc(S(=O)(=O)N(C)C)cc32)c1 | nt | 21µM* | 16µM* | nt | nt | nt
CCOc1ccc(C(=O)NC(=S)Nc2cccc(NC(=O)c3ccco3)c2)cc1[N+](=O)[O-] | 6.3µM* | ? | 15µM* | ? | 23µM* | 7.1µM*
C[C@@H](C(=O)NCCc1ccccc1)N1C(=O)N2CCc3c([nH]c4ccccc34)[C@@]2(C)C1=O | 28% | 18µM* | ? | 7 | 4% | -21%
COc1ccc(NC(=O)CN(C)C(=O)c2sc3cc(Cl)ccc3c2Cl)cc1 | nt | -17% | ? | -1 | ? | nt
CC(=O)N1CCN(Cc2cc(=O)oc3ccccc23)CC1 | nt | 7% | 3% | 14 | nt | nt
COc1ccc2[nH]c(=O)c(CN(Cc3ccccc3)Cc3nnnn3CC3CCCO3)cc2c1 (stereo not drawn) | 5% | ? | ? | 0 | -27% | -3%
CCc1ccc(OCC(=O)N/N=C(\C)c2ccccc2OC(F)F)cc1 | ? | 16µM* | 16µM* | -11 | 1% | -17%
O=C(NN=C1CCCC1)c1[nH]c2ccc(Br)cc2c1-c1ccccc1 | 11µM* | ? | ? | ? | ? | ?
COc1ccc(OC)c(NC(=O)Nc2nc(CN(C)C)cs2)c1 | nt | -26% | -23% | -3 | nt | nt
COc1cccc2cc(C(=O)NCc3ccccc3Cl)c(=O)oc12 | 13% | 10% | 0% | 2 | ? | 30%
Cc1cnc(C)c(-c2cc(F)cc3c2OC(CNC(=O)CN2CCCC2)C3)n1 (stereo not drawn) | nt | 9% | -17% | nt | nt | nt
CC(C)c1ccc(NC(=S)Nc2cccc3ccccc23)cc1 | 3.5µM* | 18µM* | 16µM* | -8 | ? | 7.1µM*
OCCNC(=S)NC1CCCCC1 | 8% | -3% | -14% | 12 | 3% | 8%
O=C(/C=C/c1ccccc1)Nc1ncn[nH]1 | 14µM* | 7.3µM* | 10µM* | -108* | ? | ?
COCCn1c(=NC(=O)CCS(=O)(=O)c2ccccc2)sc2cc(F)ccc21 | 22% | 18µM* | 21µM* | -4 | -13% | 1%
CCOC(=O)c1ccc(NC(=O)CSc2nc3ncc(Br)c(C)c3[nH]2)cc1 | nt | -21% | 3% | nt | nt | nt
SMILES | RORg inh | TDP1 cell CPT | TDP1 cell noCPT | IL-1B inflam inh | ELG1 repair inh | VP16 counter
CN(C)c1ccc(-c2c(C3C4C=CCCC4(C)C(=O)N3Cc3ccccc3)ccc3ccccc23)cc1 (stereo not drawn) | -1% | nt | nt | nt | nt | -1%
CCN1CCc2c(sc(-n3cccc3)c2C(C)NC(=O)Nc2ccc(Br)cc2)C1 (stereo not drawn) | nt | 16µM* | 13µM* | nt | nt | nt
O=C(CC[C@H]1O[C@@H](n2ccc(=O)[nH]c2=O)[C@H](O)[C@@H]1O)NCCc1c[nH]c2ccccc12 | nt | 0% | 9% | -4 | nt | nt
CCOC(=O)c1ccc2ncc(C(=O)OCC)c(NCCN(C)C)c2c1 | nt | 3% | -16% | ? | nt | nt
Cc1cccc([C@@H]2[C@@H]3C(=O)N(Cc4ccccc4)C(=O)[C@@H]3[C@]3(Cc4ccccc4)C(=O)N(c4ccc(C(F)(F)F)cc4)C(=O)N23)c1 | nt | 18µM* | 16µM* | -1 | 30% | nt
COC(=O)c1sc(N2C(=O)c3oc4ccc(F)cc4c(=O)c3C2c2ccc(C)cc2)nc1C (stereo not drawn) | nt | 2% | ? | nt | nt | nt
COc1cc(OC)c2c(c1)OC(c1ccccc1)CC2=O (stereo not drawn) | 23% | 4% | ? | nt | nt | -12%
Cc1ccc(-c2nc3n(n2)Cc2ccccc2-3)cc1 | ? | ? | ? | -20 | ? | 10µM*
Cc1nc(N2CCOCC2)c2c(C(=O)N(C)c3ccccc3)c(C)oc2n1 | nt | 1% | 7% | nt | nt | nt
CCC(C)(C)C1CCc2[nH]nc(C(=O)NCc3ccc(OC)cc3)c2C1 (stereo not drawn) | nt | 23µM* | 15µM* | 0 | ? | nt
C=CCNC(=O)CSc1nnc(-c2cccc(S(=O)(=O)N3CCOCC3)c2)o1 | nt | 6% | -2% | -11 | nt | nt
COc1ccc(-n2c(C)cc(/C=C3\C(=O)NN(c4ccccc4)C3=O)c2C)cc1 | -39% | 4% | -15% | 3 | ? | -20%
Cc1nnc(N2CCN(C(=O)NC(C)C)CC2)c2nn(-c3ccccc3)c(C)c12 | nt | -3% | -1% | nt | nt | nt
COc1ccc(Cl)cc1NC(=O)CN(C)C(=O)C12CC3CC(CC(Cl)(C3)C1)C2 | -12% | ? | 23µM* | -25 | 18µM* | -13%
O=Cc1cn(CC(O)Cn2cc(C=O)c3ccccc32)c2ccccc12 | -21% | 1% | 4% | 29 | 3% | -9%
Cc1ccc(N2C(=O)c3ccccc3C2Nc2cccnc2)nc1 (stereo not drawn) | ? | 15µM* | 26µM* | 12 | ? | -21%
